Screening data (PubChem BioAssay)
Sampled rows, rich in hits. Any-hit rate of the full collection: about 2%.
TRb-SRC2 inh: qHTS for Inhibitors of the Interaction of Thyroid Hormone Receptor and Steroid Receptor Coregulator 2; 280,000 compounds, 0.065% hits; Potency, µM (doses to about 106 µM), inactives show at the highest dose activity change, negative = inhibition, most hits filed as inhibitors; Thyroid hormone receptor beta (Homo sapiens), P10828; TRbeta-SRC2 peptide binding, fluorescence polarization; receptor liganded with 1 µM T3;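 also: potency is read from the fitted curve at half-maximal effect; plate controls were bound peptide for no effect and peptide without receptor for full effect; nearly all actives have a fitted effect of over 50% in size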
Target sequence (P10828 whole entry, looked up): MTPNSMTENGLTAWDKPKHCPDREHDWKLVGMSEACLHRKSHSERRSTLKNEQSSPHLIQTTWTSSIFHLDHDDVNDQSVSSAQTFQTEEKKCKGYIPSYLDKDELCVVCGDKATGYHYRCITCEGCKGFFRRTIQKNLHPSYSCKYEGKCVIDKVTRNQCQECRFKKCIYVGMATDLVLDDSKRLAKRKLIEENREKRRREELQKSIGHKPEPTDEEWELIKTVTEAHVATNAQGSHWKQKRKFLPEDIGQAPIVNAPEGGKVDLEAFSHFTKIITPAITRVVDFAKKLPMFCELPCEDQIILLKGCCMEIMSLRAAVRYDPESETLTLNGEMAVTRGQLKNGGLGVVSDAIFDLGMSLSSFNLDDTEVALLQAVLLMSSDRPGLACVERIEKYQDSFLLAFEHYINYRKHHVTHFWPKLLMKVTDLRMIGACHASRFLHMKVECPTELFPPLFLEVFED
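Binding of a 20-amino-acid Texas Red SRC2 peptide (20 nM) to TRb ligand-binding domain (0.6 uM) with agonist T3 at 1 uM was followed by fluorescence polarization after a 5 hr room-temperature incubation.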
HTT aggregate: qHTS Multiplex Assay to Identify Dual Action Probes in a Cell Model of Huntington: Aggregate Formation (GFP); PC12 HttQ103-GFP aggregates, Acumen cytometry, 40 h; 220,000 compounds, 1.1% hits; Potency, µM (highest dose often 46.1 µM), inactives show at the top dose activity change, negative = inhibition, usual class: inhibitors; AID 1688, 2009; also: potency is read from the fitted curve at half-maximal effect; % is scaled to controls: 0 for no effect and ±100 for the full control effect; nearly all actives have a fitted effect of over 60% in size
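PC12/HTTQ103-GFP, ecdysone-inducible; teb 100 nM; cpd qHTS titration; GFP aggregates read on laser cytometer, Ex 488/Em 500-530 nm.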
JMJD2E inh: qHTS Assay for Inhibitors of Human Jumonji Domain Containing 2E (JMJD2E); JMJD2E catalytic domain, FDH-coupled NADH fluorescence (FDH is formaldehyde dehydrogenase); Potency, µM (titrated, usually from 57.1 µM), for inactives: top-dose activity change, negative = inhibition, actives largely listed as inhibitors; 230,000 compounds, 1.6% hits; active = well fitted inhibition curve with a large enough effect, not every such curve was filed as active; inconclusive = small, poorly fitted or top-dose-only effect, or another doubt; inactive = no such curve, though single readings can be large or run the other way;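 also: potency is read from the fitted curve at half-maximal effect; 0% = wells with enzyme and -100% = buffer wells without enzyme; nearly all actives have a fitted effect of over 50% in size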
Target sequence (B2RXH2 1-337 limits assumed): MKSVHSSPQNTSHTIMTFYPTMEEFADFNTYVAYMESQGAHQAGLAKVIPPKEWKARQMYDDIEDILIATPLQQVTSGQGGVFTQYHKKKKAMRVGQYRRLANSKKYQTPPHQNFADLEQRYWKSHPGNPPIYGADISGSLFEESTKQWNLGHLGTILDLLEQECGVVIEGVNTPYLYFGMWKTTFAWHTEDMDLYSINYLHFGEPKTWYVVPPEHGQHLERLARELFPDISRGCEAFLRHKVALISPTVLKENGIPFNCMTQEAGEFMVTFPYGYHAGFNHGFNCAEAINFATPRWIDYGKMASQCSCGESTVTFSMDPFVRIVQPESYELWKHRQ
HTT cytoprotect: qHTS Multiplex Assay to Identify Dual Action Probes in a Cell Model of Huntington: Cytoprotection (ATP); Potency, µM (series often up to 56.4 µM), for inactives: cytoprotection (ATP increase), actives largely listed as activators; 230,000 compounds, 0.14% hits; PC12 HTT-Q103 induced, cytoprotection, ATP luminescence, 40 h; also: potency is read from the fitted curve at half-maximal effect; % of control where 0% means no effect; nearly all actives have a fitted effect of over 45% in size
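Readout: ATPlite luminescence (ATP level). Model: stable PC12, inducible Htt exon1 Q103-GFP. Inducer: tebufenozide, 100 nM final. Compounds: dose series. No G418 in medium.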
Coupling enz: qHTS Assay for Inhibitors of Fructose-1,6-bisphosphate Aldolase from Giardia Lamblia: Coupling assay counterscreen | coupling enzyme system counterscreen, AmpLite Red fluorescence | activity change, negative = inhibition, % at 58.2 µM, hits read low | 290,000 compounds, 0.67% hits | AID 2472, 2010; in the data active = activity change below about -30%; also: % is scaled to controls: 0 for no effect and ±100 for the full control effect
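Coupling enzymes only (glyceraldehyde-3-phosphate) + compound, at 57.5 uM final, 10 min RT; add substrate/coupling/AmpLite Red mix, 20 min RT; fluorescence ex 525/em 598 nm. Actives flag coupling-system interference.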
TexasRed fluor: Total Fluorescence Counterscreen for Inhibitors of the Interaction of Thyroid Hormone Receptor and Steroid Receptor Coregulator 2. TRb/SRC2 Texas Red total fluorescence interference. Potency, µM (titrated, usually from 106 µM), inactives show at the highest dose fluorescence change, negative = quenching. 280,000 compounds, 0.29% hits. AID 1479, 2009; active = well fitted curve in either direction with a large enough effect; inconclusive = small, poorly fitted or top-dose-only effect; also: potency is read from the fitted curve at half-maximal effect; % is scaled to controls: 0 for no effect and ±100 for the full control effect
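Human TRb ligand-binding domain at 0.6 uM with 20 nM Texas Red SRC2 peptide in Tris buffer containing 1 uM T3 and 5% DMSO, incubated with compound 5 h at ambient temperature. Total fluorescence (555/632 nm) calculated as parallel + 2 × perpendicular.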
The depositor's hits bear a star; u = inconclusive; x = no result given; [ ] = dose if it differs, or a comment. Unless noted, calls follow the shape of the dose curve; as a rule, active = well fitted curve in the direction sought with a large enough effect; inconclusive = small, poorly fitted or top-dose-only effect, or another doubt; inactive = no such curve, though single readings can be large; an effect the other way counts as inactive or inconclusive.

SMILES | TRb-SRC2 inh | HTT aggregate | JMJD2E inh | HTT cytoprotect | Coupling enz | TexasRed fluor
CCOc1ccccc1NC(=O)c1nnn(CC(=O)Nc2ccc(OC)c(OC)c2)c1N | 2% | x | x | x | x | -6%
Cc1ccc(Cl)cc1N1CCN(C(=O)Cn2ncc3c4ccccc4n(C)c3c2=O)CC1 | -3% | x | x | x | x | 1%
Cn1ncc(N=Cc2ccccc2)c1C(N)=O | 2% | -8% | -3% | -5% | -8 | -8%
O=C(NCc1ccccn1)c1ccc(=O)oc1 | 3% | 2.8µM* | u | -79%[10 µM] | 1 | -1%
COc1ccc(CCNCC(O)c2ccccc2)cc1 (centres undefined) | 0% | 1%[9.22 µM] | 7.9µM* | -23%[10 µM] | -1 | 0%
O=C1C[C@@H](O)[C@@H](O)[C@@H]2[C@H]3C(=O)N(c4ccc(F)cc4F)C(=O)[C@@H]3CC[C@H]12 | 0%[11.2 µM] | x | x | -1%[10 µM] | 5 | -6%[11.2 µM]
Cc1[nH]n(-c2ccccc2)c(=O)c1N=O | -2% | 0.63µM* | -10% | x | -4 | -2%
COc1ccc(C(C(=O)OCCN(C)C)c2ccccc2)cc1 (centres undefined) | -1% | -14% | 2% | -30% | 0 | -2%
Cc1ccc(C(=O)Nc2nnc(S(=O)(=O)N(C)Cc3ccc(F)cc3)s2)cc1 | 2% | x | x | x | x | -1%
CCOc1cc(NC(C)=O)ccc1C(=O)OC | -5% | 6% | x | 19% | -1 | -4%
O=C(c1ccc2c(c1)N(Cc1cccc(Cl)c1)C(=O)c1ccccc1S2(=O)=O)N1CCc2ccccc21 | 2% | x | x | x | x | -23%
CN1CCN(c2ccccc2NC(=O)Cc2cn(C)c3ccccc23)CC1 | 6% | 25µM* | 0% | -54% | 1 | -1%
O=C(Nc1ccc(Cl)cc1)C(NS(=O)(=O)c1cccs1)c1ccccc1 (centres undefined) | 4% | x | x | x | x | -3%
Cc1cccc(NC(=S)NCC(C)CSc2ccc(Cl)cc2)c1 (centres undefined) | -2% | u | 4% | -86% | 0 | 1%
CS[C@@H]1SC[C@H]2C(=O)N(C)C(C(C)C)C(=O)OC[C@@H](NC(=O)c3cnc4ccccc4n3)C(=O)N[C@@H](C)C(=O)N(C)[C@H]1C(=O)N(C)C(C(C)C)C(=O)OC[C@@H](NC(=O)c1cnc3ccccc3n1)C(=O)N[C@@H](C)C(=O)N2C (some centres undefined) | 5% | x | x | x | 1 | 1%
Cc1ccc(N=Cc2cc(Cc3ccccc3Cl)cc([N+](=O)[O-])c2O)c(O)c1 | -7% | u | 18µM* | u | -29 | u
CCc1c(C)sc2nc(C(C)C)nc(SCC(=O)N3CCc4ccccc4C3)c12 | 1% | 3.5µM* | -1% | -3%[10 µM] | 1 | -1%
COCCNC(=O)Cn1c(-c2cccs2)cc2cc(Cl)ccc21 | -20% | x | x | x | x | 126µM*[quencher]
Cc1cc(=O)[nH]c(N=N/C(=N/Nc2ccc(O)cc2)c2ccccc2)n1 | 6% | 1.6µM* | 3% | -90%[10 µM] | 0 | 2%
COc1ccccc1/C=C\C(=O)NCC(=O)N/N=C/c1cccc(OC)c1O | x | x | x | x | 0 | x
COc1ccc(CCNC(=O)c2ccc3c(c2)OCO3)cc1 | x | x | x | x | 4 | x
O=[N+]([O-])c1ccc(O)c(/C=N\N=C2c3ccccc3-c3ccccc32)c1 | 0% | 11µM* | 9% | 26%[10 µM] | 3 | -6%
COc1cccc(CNC(=O)Cc2ccc(NC(=O)N3CCCCc4ccccc43)cc2)c1OC | -1% | x | x | x | x | u
CCS(=O)(=O)Nc1ccccc1C(N)=O | -7% | 4% | u | 1%[10 µM] | 1 | 0%
COc1ccc(-n2cc(C(=O)OCc3ccc(F)c(F)c3)c3ccccc3c2=O)cc1 | -21% | x | x | x | x | 0.079µM*[quencher]
SMILES | TRb-SRC2 inh | HTT aggregate | JMJD2E inh | HTT cytoprotect | Coupling enz | TexasRed fluor
CC1(OC(=O)CCc2ccccc2)C(=O)C=C2C=C(c3ccc(C#N)cc3)N(Cc3ccccc3)C=C2C1=O (centres undefined) | 3%[11.2 µM] | 26%[9.22 µM] | 16µM* | -8%[10 µM] | -10 | 0%[11.2 µM]
COc1ccc(C2C(C#N)=C(N)SC(N)=C2C#N)cc1OC | 5% | 0% | -28% | -7% | -25 | -4%
O=C(Cc1ccc(F)cc1)Nc1ccc2[nH]ncc2c1 | x | x | x | x | 1 | x
O=[N+]([O-])c1ccc(O)c(-c2nn[nH]n2)c1 | 6% | 1% | 0.4µM* | 24% | -15 | -4%
COc1ccc(N2CSC3=C(C#N)C(c4cc(OC)c(OC)cc4OC)CC(=O)N3C2)c(OC)c1 (centres undefined) | 2% | 3% | -14% | -1% | -48* | 5%
CCN(CC)CCC[C@H](C)Nc1ccnc2cc(Cl)ccc12 | -5%[53 µM] | -10% | 4%[25.5 µM] | 8%[40.3 µM] | 2 | -9%[53 µM]
Cc1cc2ccccc2n1CCNC(=O)C(C)Oc1ccccc1 (centres undefined) | 50µM* | u | u | 10%[10 µM] | -14 | u
CC(C)=CC[C@@H](O)C1=CC(=O)c2c(O)ccc(O)c2C1=O | -3% | x | x | -89% | x | 28µM*[quencher]
CCOc1ccc(NC(=O)N2CCOc3ccccc32)cc1 | -8% | x | x | x | x | -2%
CC(C)C1C(=O)N(S(C)(=O)=O)[C@H]2CCN(C(=O)/C=C/CN3CCCCC3)[C@@H]12 (some centres undefined) | -4% | x | x | x | 1 | -9%
Cc1ccccc1/C=N/Nc1nc2ccccc2[nH]1 | 11% | -5% | -18% | -56% | 0 | -4%
COc1cc2c3nnc(-c4ccc(F)cc4)c-3cn(Cc3cccc(F)c3)c2cc1OC | -4% | 10µM* | u | -23% | 2 | -3%
CC[n+]1ccc(C[n+]2ccccc2)c2ccccc21 | 2% | -2% | u | -10%[10 µM] | -32* | -1%
COc1cc(C(=O)OCCN2CCOCC2)ccc1O | -7% | -2%[9.22 µM] | -4% | 1%[0.074 µM] | 0 | -4%
CCN1CCN(C(=O)Nc2cc(Cl)ccc2OC)CC1 | 3% | -4%[9.22 µM] | 9% | 0%[10 µM] | -1 | -2%
CCn1c(/C=C/Nc2ccccc2)[n+](CC)c2ccc(Cl)cc21 | 7% | 13% | -12% | x | 4 | -4%
O=c1c2ccccc2nc2n1C(CSc1ccccc1)CS2 (centres undefined) | 0% | 5% | -5% | 1% | 0 | -5%
CNc1nc(-c2ccccn2)nnc1-c1ccccc1 | 1% | u | u | -46%[10 µM] | 1 | -5%
